Assay outcomes: PubChem BioAssay, National Center for Advancing Translational Sciences (NCATS)
SmPrx2 inh – Schistosoma mansoni Prx2 inhibition; S. mansoni Prx2 activity coupled to TGR/GSH (TGR is thioredoxin glutathione reductase), NADPH fluorescence loss, qHTS; Potency, µM; 65,000 tested, 0.07% active; AID 448
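Prx2 inhibition was measured as reduced NADPH consumption when electrons flowed from NADPH through TGR and glutathione to Prx2 and H2O2. Plates were read kinetically over 8 min; enzyme reagents were held at 4 deg C during dispensing.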
AmpC nodet inh – AmpC beta-lactamase inhibition, detergent-free assay. AmpC nitrocefin hydrolysis, absorbance 480 nm, no detergent. Potency, µM (top dose mostly 28.7 µM), inactives show top-dose activity change, negative = inhibition. P00811. 71,000 tested, 1.8% active. AID 585; note: % of control where 0% means no effect
Target sequence (P00811 whole entry, looked up): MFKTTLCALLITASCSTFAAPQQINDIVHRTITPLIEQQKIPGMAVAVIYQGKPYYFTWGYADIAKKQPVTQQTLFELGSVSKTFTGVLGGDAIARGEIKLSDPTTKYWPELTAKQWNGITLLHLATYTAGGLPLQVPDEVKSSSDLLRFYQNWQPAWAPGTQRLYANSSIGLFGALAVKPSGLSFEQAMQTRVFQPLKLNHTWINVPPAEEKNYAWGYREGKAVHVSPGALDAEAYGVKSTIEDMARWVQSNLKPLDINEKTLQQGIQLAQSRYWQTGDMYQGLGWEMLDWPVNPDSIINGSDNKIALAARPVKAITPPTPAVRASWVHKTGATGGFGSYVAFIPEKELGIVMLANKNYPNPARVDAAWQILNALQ
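AmpC in 20 mM phosphate buffer pH 7.0 was preincubated 15 min at room temperature with compounds. Nitrocefin (800 uM stock) was then added and hydrolysis followed at 480 nm every 20 s for 4 min.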
AmpC det inh – blocks E. coli AmpC beta-lactamase in presence of detergent. AID 584. Potency, µM (titrated, usually from 28.7 µM), for the others: at the top dose activity change, negative = inhibition. purified AmpC, nitrocefin hydrolysis with detergent. 71,000 tested, 0.09% active; active = well fitted curve in the direction sought with a large enough effect; inconclusive = small, poorly fitted or top-dose-only effect; note: % is set by controls: 0 for no effect and ±100 for the full control effect
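E. coli AmpC (5.3 nM) in 20 mM phosphate pH 7.0 with 0.01% Triton X-100, preincubated 15 min RT with compound; nitrocefin (2 uL of 800 uM stock) hydrolysis followed by 480 nm absorbance every 20 s over 4 min.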
Anthrax LT inh – inhibitors of anthrax lethal toxin internalization; AID 912; Potency, µM (series often up to 40 µM), for the others: top-dose activity change, negative = inhibition, usual class: inhibitors; 70,000 tested, 0.67% active; Cells, anthrax lethal toxin internalization, FRET ratio (460/530); note: % is set by controls: 0 for no effect and ±100 for the full control effect; nearly all actives have a fitted effect of over 50% in size
* marks the source's active call; other numbers are inactive results; ? = inconclusive; · = no result shown; [ ] = another dose, or the depositor's remark. Only some compounds are listed: those with a hit (about 2.6% of all), similar ones and a draw of the others. Unless noted, calls come from the whole dose curve. Potency is the fitted concentration of half-maximal effect.

SMILES	SmPrx2 inh	AmpC nodet inh	AmpC det inh	Anthrax LT inh
O=C(O)[C@H]1C[C@H](C(=O)O)N1	>57	3.6%	0.1%	?
CC[C@H](CO)NC(=O)[C@H]1C=C2c3cccc4[nH]cc(c34)C[C@@H]2N(C)C1	>57	-15.2%[12.8 µM]	-1.9%[12.8 µM]	-0.2%[3.58 µM]
Cc1ccc(-c2nnc(N3CCN(c4ccccn4)CC3)c3ccccc23)cc1	>57	3.4%	3.5%	11.2%
Cc1csc(NC(=O)C2CCCN(S(=O)(=O)c3cccnc3)C2)n1 (stereo unspecified)	>57	3.16µM*[single pt active]	13.6%	-1.5%
Cc1nnc2ccc(N3CCC(C(N)=O)(N4CCCCC4)CC3)nn12	>57	3.98µM*[single pt active]	12.5%	-6.1%
O=C(NCc1ccc2c(c1)OCO2)C1CCCN(S(=O)(=O)c2cccnc2)C1 (stereo unspecified)	>57	3.98µM*[single pt active]	12.2%	-10.5%
CCOC(=O)N1CCC(Nc2c(NCCCN(C)Cc3ccccc3)c(=O)c2=O)CC1	>57	3.98µM*[single pt active]	14.7%	6.0%
Nc1ccc(N2CCCCC2)cc1N1CCCCC1	>57	12.8%	5.3%	-0.2%
CCCc1cc(C(=O)Nc2sc3c(c2C(=O)OCC)CCCC3)no1	>57	3.98µM*[single pt active]	8.1%	-11.8%
Cc1ccc2[nH]c(=O)c(CN(CCc3ccccc3)C(c3nnnn3Cc3ccco3)C(C)C)cc2c1 (stereo unspecified)	>57	5.01µM*	5.6%	?
CCOc1ccc(-n2c(Cc3cc(=O)[nH]c(=O)[nH]3)nnc2SCC)cc1	>57	2.8%	15.0%	-8.9%
CCC(=O)c1ccc(OCC(O)CN2CCOCC2)cc1 (stereo unspecified)	>57	17.0%	-3.3%	2.9%
CO/N=C(\C(=O)N[C@@H]1C(=O)N2C(C(=O)O)=C(CSc3nc(=O)c(O)nn3C)CS[C@@H]12)c1csc(N)n1	>57	12.6µM*	12.6µM*	0.5%
C=CCc1cccc(C2NC(C(=O)O)CCC2C)c1 (stereo unspecified)	·	·	·	-22.1%[8 µM]
O=C(CSc1nnc(Cc2csc(Nc3cccc(Cl)c3)n2)o1)N1CCc2ccccc21	>57	12.6µM*	0.6%	-26.2%
O=C(NCc1cc(F)cc2c1OCCO2)[C@H]1C[C@@H]1[C@H](NP(=O)(c1ccccc1)c1ccccc1)c1ccccc1	>57	81.7%	-1.6%	?
CN1CCN(c2ccc(N)c(N3CCN(C)CC3)c2)CC1	>57	9.7%	11.5%	12.6µM*
CS(=O)(=O)N1CCC2(CC1)CN(C(=O)Nc1cccc(F)c1)C2	>57	96.6%	-4.4%	-9.1%
COc1cccc2cc3c(=O)n(-c4ccccc4)nc-3oc12	>57	3.16µM*[single pt active]	10.6%	6.7%
Brc1ccc(Oc2cc(Br)c(Br)cc2Br)c(Br)c1	·	-7.8%	7.6%	0.794µM*
COc1ccccc1S(=O)(=O)Cc1ccc(C(=O)NC2CCCCC2)o1	>57	11.7%	-1.0%	-8.9%
CCOC(=O)C1CCCN(c2ncnc3c2oc2ccccc23)C1 (stereo unspecified)	>57	69.0%	-0.7%	6.3%
CCC(C)NC(=O)CCS(=O)(=O)c1ccc2c(c1)n(C)c(=O)c(=O)n2C (stereo unspecified)	>57	3.98µM*[single pt active]	12.8%	-7.7%
Cc1noc(C)c1C(=O)N1CCC2(CCCN(C(=O)Nc3ccccc3)C2)CC1	>57	1.6%	0.4%	-9.6%
CC1(C)S[C@@H]2[C@H](NC(=O)Cc3ccccc3)C(=O)N2[C@@H]1C(=O)O	>57	4.9%[5.75 µM]	-2.9%[5.75 µM]	-1.1%[8 µM]
SMILES	SmPrx2 inh	AmpC nodet inh	AmpC det inh	Anthrax LT inh
O=c1cc(N2CCc3ccccc3C2)[nH]c(=O)n1-c1ccc(Br)cc1	>57	15.8µM*[single pt active]	-4.2%	7.8%
CCn1c2ccccc2c2cc(NC(=O)CSc3nnnn3-c3ccccc3)ccc21	>57	10µM*	0.7%	·
CN(Cc1ccccc1)C(=O)CCS(=O)(=O)c1ccc2c(c1)n(C)c(=O)c(=O)n2C	>57	3.98µM*[single pt active]	13.7%	?
COc1ccccc1N(C(C)=O)C1SC(=O)N(c2ccccc2)C1=O (stereo unspecified)	>57	12.6%	-2.3%	8.9%
CCC(c1nnnn1Cc1ccco1)N(CCc1ccccc1)Cc1cc2cc(C)ccc2[nH]c1=O (stereo unspecified)	>57	15.6%	1.0%	-18.1%
Cc1onc(-c2c(F)cccc2Cl)c1C(=O)NCc1cccs1	>57	-3.1%	-1.7%	10.7%
CC(C)(C)NC(=O)c1cccc(NC(=O)c2ccc(NC(=O)c3ccco3)cc2)c1	>57	4.3%	-2.0%	?
COc1cccc(-c2csc3nnc(SCC(=O)c4ccc(NC(C)=O)cc4)n23)c1	>57	12.2%	-5.9%	-8.2%
COc1ccccc1-c1nnc(NC(=O)c2ccc(S(=O)(=O)N(C)Cc3ccccc3)cc2)o1	>57	27.2%	-2.3%	-0.7%
N=C(N)c1ccc(N2CCN(C3CCN(CC(=O)O)CC3)CC2)cc1	·	·	·	-16.0%
NC(=S)c1ccc[n+]([C@@H]2O[C@@H](COP(=O)([O-])OP(=O)(O)OC[C@@H]3O[C@@H](n4cnc5c(N)ncnc54)[C@@H](OP(=O)(O)O)[C@H]3O)[C@@H](O)[C@H]2O)c1	>57	-1.5%	-2.9%	1.4%
COc1ccc(-c2nc(CS(=O)CC(=O)NCc3ccco3)c(C)o2)cc1OC (stereo unspecified)	>57	3.98µM*[single pt active]	11.7%	-2.1%
c1ccc(-c2nnc(N3CCN(c4ccccn4)CC3)c3ccccc23)cc1	>57	39.2%	-3.9%	10µM*
CC(=O)c1ccc(OCC(O)CN2CCN(CCO)CC2)cc1 (stereo unspecified)	>57	3.98µM*[single pt active]	11.3%	1.2%
Cc1ccc(N2C(=O)c3ccccc3C2O)nc1 (stereo unspecified)	>57	3.98µM*[single pt active]	11.5%	14.2%
Cc1oc2c(O)c(O)ccc2c(=O)c1-c1cnn(-c2ccccc2)c1	·	-7.4%	2.6%	7.94µM*
CC1CN2C(CCC(C)C2c2ccc(Br)cc2)C(=O)O1 (stereo unspecified)	·	·	·	-13.0%[8 µM]
COC(=O)C1(CC(C)C)C=C2C(=C(c3ccccc3)C(=O)C2C)CN1 (stereo unspecified)	>57	37.5%	-6.3%	1.1%
COc1cccc(-c2cc(N)nn2C(=O)Nc2ccc(Cl)cc2)c1	>57	3.98µM*[single pt active]	13.8%	?
CCN1CCN(Cc2ccc(NC(=O)Nc3ccccc3)cc2)CC1	>57	1.3%	3.0%	?
Cc1nnc2ccc(N3CCN(c4ccccn4)CC3)nn12	>57	3.98µM*[single pt active]	14.8%	-4.2%
COc1ccc(NC(=O)Nc2nnc(N3CCCCC3C)s2)cc1OC (stereo unspecified)	·	3.98µM*[single pt active]	18.5%	4.5%
CC(=O)OC[C@H]1O[C@@H](O/N=C2/[C@H]3O[C@@H]3[C@@H](O)[C@H]3[C@H]2CCn2c(=O)n(-c4ccccc4)c(=O)n23)[C@H](OC(C)=O)[C@@H](OC(C)=O)[C@@H]1OC(C)=O	·	·	·	7.9%[8 µM]
Cc1cc(C(=O)N2CCN(c3ncccn3)CC2)sc1-c1ccccc1	>57	55.8%	-3.8%	-9.3%
